Test results taken from PMC7862700, “An all-to-all approach to the identification of sequence-specific readers for epigenetic DNA modifications on cytosine”.

Columns and labels:
Assay in all cases: DAPPL (digital affinity profiling via proximity ligation, sequencing); 10 mM Tris-HCl pH 7.5, 50 mM NaCl, 1 mM DTT, 4% glycerol, room temperature, 30 min; GST-TFs on glutathione beads, 16-mer random dsDNA library, 0.1% formaldehyde crosslink after washing; high values mean tight binding
Conditions in all cases: protein: recombinant; tags: N-terminal GST; dsDNA, one strand shown
[1] = biological target: T1, FLI1 (Homo sapiens, UniProt Q01543 1-452)
T1 sequence: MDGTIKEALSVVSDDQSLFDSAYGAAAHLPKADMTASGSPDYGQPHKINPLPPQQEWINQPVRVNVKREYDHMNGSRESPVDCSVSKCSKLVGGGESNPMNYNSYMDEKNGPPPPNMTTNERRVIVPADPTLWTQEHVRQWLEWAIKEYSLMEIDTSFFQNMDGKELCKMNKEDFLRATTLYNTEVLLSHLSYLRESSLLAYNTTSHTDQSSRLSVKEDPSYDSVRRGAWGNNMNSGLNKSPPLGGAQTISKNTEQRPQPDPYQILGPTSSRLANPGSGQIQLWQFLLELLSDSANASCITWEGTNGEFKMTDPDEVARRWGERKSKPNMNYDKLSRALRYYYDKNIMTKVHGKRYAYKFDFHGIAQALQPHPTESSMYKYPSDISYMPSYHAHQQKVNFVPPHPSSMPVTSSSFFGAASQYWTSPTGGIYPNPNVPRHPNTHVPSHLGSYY
In short: (§1)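 Pools of DNA-barcoded human transcription factors, expressed in yeast as GST fusions on glutathione beads and combined with a tag-only sample, were incubated with 200 nmole of a 16-mer random double-stranded DNA library. Incubation took 30 min at room temperature in Tris/NaCl/DTT/glycerol buffer and was followed by washing, 0.1% formaldehyde crosslinking, proximity ligation (BsaI/T4 ligase, 1 h, 37 °C), PCR amplification and sequencing on an Illumina NextSeq500. Binding signal is the ratio of a hexamer's read frequency for a factor to its frequency for the tag-only sample.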

[2] = biological target: T2, ELK1 (Homo sapiens, UniProt P19419 1-428)
T2 sequence: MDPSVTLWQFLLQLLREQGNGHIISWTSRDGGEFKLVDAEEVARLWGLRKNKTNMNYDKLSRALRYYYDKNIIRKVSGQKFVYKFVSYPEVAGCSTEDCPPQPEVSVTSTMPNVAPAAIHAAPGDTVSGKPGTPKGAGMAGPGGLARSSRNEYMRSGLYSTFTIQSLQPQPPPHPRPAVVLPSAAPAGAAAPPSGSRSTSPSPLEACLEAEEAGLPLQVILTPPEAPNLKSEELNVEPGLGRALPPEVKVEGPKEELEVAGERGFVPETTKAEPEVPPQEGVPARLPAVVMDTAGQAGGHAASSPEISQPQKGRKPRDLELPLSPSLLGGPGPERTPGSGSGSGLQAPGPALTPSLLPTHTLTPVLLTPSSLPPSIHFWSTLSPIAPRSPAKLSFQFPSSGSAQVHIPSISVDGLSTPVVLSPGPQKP
In short: as §1

[3] = biological target: T3, GABPA (Homo sapiens, UniProt Q06546 1-454)
T3 sequence: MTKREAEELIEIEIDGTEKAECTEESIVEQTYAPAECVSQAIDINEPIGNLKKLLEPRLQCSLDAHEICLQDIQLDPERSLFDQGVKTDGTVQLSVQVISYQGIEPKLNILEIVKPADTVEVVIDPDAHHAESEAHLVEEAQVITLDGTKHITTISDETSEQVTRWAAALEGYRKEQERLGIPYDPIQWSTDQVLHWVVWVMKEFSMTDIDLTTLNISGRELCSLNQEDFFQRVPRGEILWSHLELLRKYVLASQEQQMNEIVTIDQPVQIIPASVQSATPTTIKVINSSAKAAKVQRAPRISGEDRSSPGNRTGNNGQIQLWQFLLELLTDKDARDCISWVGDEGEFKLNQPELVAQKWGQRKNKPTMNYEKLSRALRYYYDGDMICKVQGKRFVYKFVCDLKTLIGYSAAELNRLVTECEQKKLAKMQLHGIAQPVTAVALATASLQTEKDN
In short: as §1

[4] = biological target: T4, ERG (Homo sapiens, UniProt P11308 1-479)
T4 sequence: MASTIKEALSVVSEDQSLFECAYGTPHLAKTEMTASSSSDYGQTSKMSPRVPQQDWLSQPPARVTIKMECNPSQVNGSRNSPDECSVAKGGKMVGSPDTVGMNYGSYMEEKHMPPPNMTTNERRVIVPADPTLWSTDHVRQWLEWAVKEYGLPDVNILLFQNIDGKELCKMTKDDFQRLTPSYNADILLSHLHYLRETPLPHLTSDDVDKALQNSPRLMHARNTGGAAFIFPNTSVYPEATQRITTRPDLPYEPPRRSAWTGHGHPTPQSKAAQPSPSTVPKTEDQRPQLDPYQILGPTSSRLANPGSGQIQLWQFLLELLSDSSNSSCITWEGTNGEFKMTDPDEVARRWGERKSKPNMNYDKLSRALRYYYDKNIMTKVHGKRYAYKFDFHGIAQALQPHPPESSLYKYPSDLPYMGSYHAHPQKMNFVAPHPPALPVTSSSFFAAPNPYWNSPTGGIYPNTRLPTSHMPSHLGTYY
In short: as §1

[5] = biological target: ELF1 (Homo sapiens, UniProt P32519 1-619)
In short: as §1

[6] = biological target: T5, EHF (Homo sapiens, UniProt Q9NZC4 1-300)
T5 sequence: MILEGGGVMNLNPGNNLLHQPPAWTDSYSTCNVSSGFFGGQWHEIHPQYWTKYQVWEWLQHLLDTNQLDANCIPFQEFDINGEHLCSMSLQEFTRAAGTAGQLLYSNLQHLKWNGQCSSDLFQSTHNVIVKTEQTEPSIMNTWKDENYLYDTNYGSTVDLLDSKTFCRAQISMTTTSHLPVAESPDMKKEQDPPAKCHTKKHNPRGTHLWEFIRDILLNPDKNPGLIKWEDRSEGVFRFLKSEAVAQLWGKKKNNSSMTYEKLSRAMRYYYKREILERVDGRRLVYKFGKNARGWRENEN
In short: as §1

[7] = biological target: SPI1 (Homo sapiens, UniProt P17947 1-270)
In short: as §1

[8] = biological target: SPIB (Homo sapiens, UniProt Q01892 1-262)
In short: as §1

[9] = biological target: T6, ELK3 (Homo sapiens, UniProt P41970 1-407)
T6 sequence: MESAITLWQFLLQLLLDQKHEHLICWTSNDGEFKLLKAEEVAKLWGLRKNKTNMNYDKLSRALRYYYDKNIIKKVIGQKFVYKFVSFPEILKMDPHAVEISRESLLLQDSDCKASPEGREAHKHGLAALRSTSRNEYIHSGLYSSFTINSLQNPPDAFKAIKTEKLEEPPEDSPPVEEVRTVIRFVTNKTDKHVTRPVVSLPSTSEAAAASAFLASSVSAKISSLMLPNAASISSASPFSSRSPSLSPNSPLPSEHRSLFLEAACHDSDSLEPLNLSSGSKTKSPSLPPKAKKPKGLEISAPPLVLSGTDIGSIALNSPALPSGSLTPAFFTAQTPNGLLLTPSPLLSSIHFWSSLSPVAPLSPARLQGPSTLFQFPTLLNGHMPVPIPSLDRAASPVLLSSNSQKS
In short: as §1

Sequence of SPIB (Q01892 whole entry): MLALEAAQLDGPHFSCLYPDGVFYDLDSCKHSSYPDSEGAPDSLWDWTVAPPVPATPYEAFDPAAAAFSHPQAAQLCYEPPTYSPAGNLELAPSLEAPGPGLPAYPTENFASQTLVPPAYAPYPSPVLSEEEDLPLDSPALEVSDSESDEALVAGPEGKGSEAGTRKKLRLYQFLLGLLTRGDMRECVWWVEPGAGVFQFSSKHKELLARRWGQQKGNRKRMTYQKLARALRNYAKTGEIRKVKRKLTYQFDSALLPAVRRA
Sequence of ELF1 (P32519 whole entry): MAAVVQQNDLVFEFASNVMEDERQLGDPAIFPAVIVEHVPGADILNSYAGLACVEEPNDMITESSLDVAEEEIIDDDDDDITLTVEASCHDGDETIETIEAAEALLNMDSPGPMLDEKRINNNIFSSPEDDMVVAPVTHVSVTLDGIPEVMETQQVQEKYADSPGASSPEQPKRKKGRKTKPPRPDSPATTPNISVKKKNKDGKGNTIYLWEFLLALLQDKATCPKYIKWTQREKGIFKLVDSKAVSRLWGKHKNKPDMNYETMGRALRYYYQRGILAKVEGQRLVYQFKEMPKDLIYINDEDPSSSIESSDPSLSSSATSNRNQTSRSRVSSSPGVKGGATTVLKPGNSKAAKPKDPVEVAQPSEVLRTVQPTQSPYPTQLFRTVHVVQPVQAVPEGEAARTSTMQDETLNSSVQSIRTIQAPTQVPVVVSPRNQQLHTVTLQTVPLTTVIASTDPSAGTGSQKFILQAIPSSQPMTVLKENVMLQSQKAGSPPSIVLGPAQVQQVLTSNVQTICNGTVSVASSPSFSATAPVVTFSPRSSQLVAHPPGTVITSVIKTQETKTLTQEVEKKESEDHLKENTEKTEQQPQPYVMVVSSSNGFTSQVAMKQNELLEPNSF

For GTTGCT, the binding signal [1] was 1.34 fold enrichment (6-mer frequency, TF over GST control), the binding signal [2] was 1.26 fold enrichment (6-mer frequency, TF over GST control) and the binding signal [3] was 1.25 fold enrichment (6-mer frequency, TF over GST control). For the same sequence, the binding signal [4] was 1.3 fold enrichment (6-mer frequency, TF over GST control), the binding signal [5] was 1.31 fold enrichment (6-mer frequency, TF over GST control) and the binding signal [6] was 1.35 fold enrichment (6-mer frequency, TF over GST control). The binding signal [7] was 1.34 fold enrichment (6-mer frequency, TF over GST control), the binding signal [8] was 1.28 fold enrichment (6-mer frequency, TF over GST control) and the binding signal [9] was 1.25 fold enrichment (6-mer frequency, TF over GST control).
